Here are results for 14 molecules from PubChem BioAssay AID2283260 (EPA ToxCast).

The term AC50 denotes the concentration giving half of the maximal activity seen.

Records with an inconclusive call do not appear. Calls of active or inactive are those of the source. Rule for the calls: active = hit-call score of the fitted dose curve at least 0.9, where 1 is the maximum; inconclusive = response in the unintended direction; inactive = score below 0.9.

This assay deals with human Complement Component 5, Anaphylatoxin Receptor (C5a), C5AR1 (gene 728) (UniProt P21730). Put plainly: NVS_GPCR_hC5a: NovaScreen (NVS) G Protein-Coupled Receptor Assay for human Complement Component 5, Anaphylatoxin Receptor (C5a). The protocol: NVS_GPCR_hC5a is a biochemical, single-readout assay that uses extracted gene-proteins from U937 in a cell-free assay. Measurements were taken 2 hours after chemical dosing in a 96-well plate.NVS_GPCR_hC5a is one of one assay component(s) measured or calculated from the NVS_GPCR_hC5a assay. It is designed to make measurements of radioligand binding, a form of binding reporter, as detected with scintillation counting signals by Filter-based radiodetection technology.Data from the assay component NVS_GPCR_hC5a was analyzed into 1 assay endpoint. This assay endpoint, NVS_GPCR_hC5a, was analyzed in the positive analysis fitting direction relative to DMSO as the negative control and baseline of activity. Using a type of binding reporter, loss-of-signal activity can be used to understand changes in the binding as they relate to the gene C5AR1. Furthermore, this assay endpoint can be referred to as a primary readout, because the performed assay has only produced 1 assay endpoint. To generalize the intended target to other relatable targets, this assay endpoint is annotated to the gpcr intended target family, where the subfamily is rhodopsin-like receptor.
Sequence of human Complement Component 5, Anaphylatoxin Receptor (C5a), C5AR1 (gene 728) (P21730 whole entry, looked up): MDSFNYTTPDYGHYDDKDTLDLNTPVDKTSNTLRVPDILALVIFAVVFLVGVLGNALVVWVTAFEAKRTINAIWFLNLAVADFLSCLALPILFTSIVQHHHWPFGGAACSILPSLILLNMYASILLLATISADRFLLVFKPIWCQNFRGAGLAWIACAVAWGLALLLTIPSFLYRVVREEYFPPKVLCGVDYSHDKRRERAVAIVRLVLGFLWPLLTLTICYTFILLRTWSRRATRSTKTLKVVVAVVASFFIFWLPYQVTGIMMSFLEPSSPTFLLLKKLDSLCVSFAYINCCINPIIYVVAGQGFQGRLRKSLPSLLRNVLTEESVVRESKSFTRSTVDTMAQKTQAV
Binding assays used specific radioligands (tritiated, iodinated) with non-radioactive competitive displacement ligands in agonist or antagonist protocols (as indicated) and various reference compounds and inhibitors to titrate specific binding to receptors and transporters. Most enzyme assays (CYPs, kinases, phosphatases, proteases, HDACs) used recombinant protein and specific substrates (fluorescence mostly, some colorimetric and radioactive) and inhibitors, followed by a biochemical separation of substrate and product. All assays for the biochemical HTS were initially run in duplicate at a single concentration (10 uM for CYP450 assays and 25 uM for all others). Assay-chemical combinations meeting a pre-defined threshold (e.g., 30% inhibition and other criteria defined below) were then run in singleton concentration-response format with maximum concentration of 20 uM for CYPs and 50 uM for all others. Each assay was run with positive and negative controls, and concurrent controls on every plate. The follow-up (secondary) screen tested active chemical-pairs in concentration series, as well as a few additional assays not tested in the primary screen, some selected negative inactives, and several cases re-run in the concentration series for confirmatory purposes.
Consider `CCC(C)(C)C(=O)OC1=C(c2ccc(Cl)cc2Cl)C(=O)OC12CCCCC2`, for which the molecule was called inactive.

With `COc1ccc(C(c2ccc(OC)cc2)C(Cl)(Cl)Cl)cc1`, the result was inactive.

Take `C#CCOS(=O)OC1CCCCC1Oc1ccc(C(C)(C)C)cc1` (centres undefined): the molecule was classed as inactive.

For `COC(=O)c1c(C(F)F)nc(C(F)(F)F)c(C2=NCCS2)c1CC(C)C`, the molecule was called inactive.

In the case of `CCCCCCCCCC[N+](C)(C)CCCCCCCCCC`, the AC50 was 42.3 µM (active).

As for `[Cl-].[Cl-].[Hg+2]`, the AC50 was 25 µM (active).

For the molecule `CCCCCCCCCC`, the molecule was called inactive.

For the molecule `CCC[CH2][Sn]([Cl])([CH2]CCC)[CH2]CCC`, the molecule was called inactive.

`C=CCc1cc(S(=O)(=O)c2ccc(O)c(CC=C)c2)ccc1O`: the outcome was inactive.

`Oc1ccc(C(c2ccc(O)cc2)C(Cl)(Cl)Cl)cc1`: the call was inactive.

With `COc1cc(OC)nc(NC(=O)NS(=O)(=O)c2ncccc2OCC(F)(F)F)n1`, the outcome was inactive.

In the case of `CC1(C)C(C=C(Cl)Cl)C1C(=O)OC(C#N)c1cccc(Oc2ccccc2)c1` (centres undefined), the outcome was inactive.

In the case of `CCOC(=O)O[C@H](C)OC(=O)c1ccc2c(c1)cc(C(=O)NC1CCN(C(C)C)CC1)n2Cc1cc(-c2ccc(Cl)s2)on1`, the AC50 was 39.6 µM (active).

For the molecule `CCOC(=O)NCCOc1ccc(Oc2ccccc2)cc1`, the result was inactive.
